Reference: PMC4336329 (PLoS ONE, 2015)
Hit rate of the full screen: of about 310,000 compounds, about 14,000 (4.5%) showed an effect of 50% or more. Effects have a minus sign here. The sample holds strong results, similar compounds and a random draw of the others, so the mix is not that of the screen.

These compounds were tested against human ether-à-go-go-related gene (hERG) potassium channel (human, UniProt Q12809) (assay: primary screen, population patch clamp on CHO cells stably expressing hERG; higher = less effect of the substance).
Chain of human ether-à-go-go-related gene (hERG) potassium channel (Q12809 whole entry, looked up): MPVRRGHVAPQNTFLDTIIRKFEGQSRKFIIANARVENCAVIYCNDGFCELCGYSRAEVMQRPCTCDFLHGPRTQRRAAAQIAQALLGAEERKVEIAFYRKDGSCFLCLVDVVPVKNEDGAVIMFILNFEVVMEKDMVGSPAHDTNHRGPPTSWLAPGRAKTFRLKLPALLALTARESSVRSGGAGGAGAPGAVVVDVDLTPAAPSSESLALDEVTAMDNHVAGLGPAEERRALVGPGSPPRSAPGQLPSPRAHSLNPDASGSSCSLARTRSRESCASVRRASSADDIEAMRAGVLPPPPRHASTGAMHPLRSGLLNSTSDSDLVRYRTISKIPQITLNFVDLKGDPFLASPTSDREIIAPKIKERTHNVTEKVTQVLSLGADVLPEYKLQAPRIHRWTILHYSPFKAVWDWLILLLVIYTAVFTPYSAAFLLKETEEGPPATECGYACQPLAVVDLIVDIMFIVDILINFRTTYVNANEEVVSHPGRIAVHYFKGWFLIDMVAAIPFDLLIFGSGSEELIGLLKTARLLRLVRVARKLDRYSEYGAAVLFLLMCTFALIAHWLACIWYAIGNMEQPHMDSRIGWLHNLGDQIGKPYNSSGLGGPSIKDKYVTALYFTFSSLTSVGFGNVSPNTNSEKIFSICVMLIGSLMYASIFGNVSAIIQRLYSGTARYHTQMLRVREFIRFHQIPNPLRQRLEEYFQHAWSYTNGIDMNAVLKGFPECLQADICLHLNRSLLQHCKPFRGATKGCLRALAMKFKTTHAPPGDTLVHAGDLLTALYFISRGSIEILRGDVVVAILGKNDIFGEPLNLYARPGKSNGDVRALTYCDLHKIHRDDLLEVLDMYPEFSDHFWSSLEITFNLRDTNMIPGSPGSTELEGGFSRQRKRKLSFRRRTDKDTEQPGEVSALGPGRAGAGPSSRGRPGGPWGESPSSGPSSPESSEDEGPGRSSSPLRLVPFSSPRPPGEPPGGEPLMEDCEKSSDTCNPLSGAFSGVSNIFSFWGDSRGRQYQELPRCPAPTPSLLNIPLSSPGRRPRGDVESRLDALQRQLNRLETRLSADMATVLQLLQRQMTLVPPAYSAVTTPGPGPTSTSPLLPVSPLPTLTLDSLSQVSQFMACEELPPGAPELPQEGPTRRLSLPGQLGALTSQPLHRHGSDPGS
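Note: peak tail current of the secondary pulse compared with the same well before compound.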

SMILES | hERG current change (%, negative = inhibition) at 10uM
O=C(CN(Cc1ccco1)C(=O)c1cc(=O)[nH]c2ccccc12)Nc1ccccc1C(F)(F)F | -12%
Cc1ccc(S(=O)(=O)N2c3ccccc3CC2C)cc1 (stereo not shown) | 13.4%
O=C(c1cc(Cl)ccc1Cl)N1CCN(Cc2ccccc2)CC1 | 5.54%
COc1ccc(CCC(=O)NNC(=O)Nc2ccccc2Cl)cc1 | 4.25%
O=C(CCC(=O)N1CCOCC1)c1ccc(F)cc1 | 36.5%
Fc1ccc(C(c2nnnn2Cc2cccs2)N2CCN(C3CCCCC3)CC2)cc1 (stereo not shown) | -60.3%
Cc1ccc(/C=C(/NC(=O)c2ccccc2)C(=O)NCCc2c[nH]c3ccccc23)o1 | -21.3%
Cn1c(SCc2nc3ccccc3[nH]2)nnc1-c1cnccn1 | 10.2%
CC(C)c1ccc(Nc2nc(Cl)nc(Cl)n2)cc1 | 19.1%
Cc1oc(-c2ccc(Cl)cc2)nc1CN1CCC(C(=O)NCc2ccco2)CC1 | -71.2%
CC(=O)c1ccc(N2CCN(C(=O)C3CCCN(S(=O)(=O)c4c(C)[nH]c(=O)[nH]c4=O)C3)CC2)cc1 (stereo not shown) | 23.4%
COC(=O)c1ccc(CNC(=O)/C=C/c2cc([N+](=O)[O-])ccc2OC(F)F)cc1 | 6.89%
CN(C)CCO/N=C(\c1ccc(Br)cc1)c1cccnc1.O=C(O)C(=O)O | -63.5%
CC(C)N1C(=S)SC2CS(=O)(=O)C=C21 (stereo not shown) | -5.07%
COc1cc(OC)cc(-c2nnc(SCc3ccc(C(=O)O)cc3)o2)c1 | -71.6%
CC(=O)NC(Cc1cc(C)ccc1C)C(=O)N1CCN(C(=O)c2ccc(Br)cc2)CC1 (stereo not shown) | -71.8%
Cl.O=C(NC1CCN(Cc2ccccc2)CC1)c1ccccc1OCc1ccccc1 | -69.3%
O=C(CCC(=O)N1CCSc2ccccc21)NC1CCCCC1 | -2.55%
Cc1ccc(-c2noc(-c3ccccc3C(=O)N3CCCC3)n2)cc1 | -32.3%
Cc1cccc(CCNC(=O)C2CCCN(c3ncnc4c3nc3n4CCCCC3)C2)c1 (stereo not shown) | -59.8%
CN(CC(=O)Nc1ccccc1Cl)C(=O)c1ccc(N2CCCCCC2)c([N+](=O)[O-])c1 | -20.2%
CCOC(=O)C1(CCOC)CCN(Cc2nc(C(C)C)cs2)CC1 | 41%

SMILES | hERG current change (%, negative = inhibition) at 10uM
CC(C)(SC(=S)N1CCCCCC1)C(=O)O | 24.3%
COCCNC(=O)c1csc(Nc2cccc3ccccc23)n1 | -35.9%
Cc1cc(NC(=O)c2cnn3cccnc23)no1 | -0.805%
O=C(c1ccco1)N1CCN(C(=O)c2cc3c(s2)-c2ccccc2OC3)CC1 | -63.9%
O=c1c2ccccc2nc2n1CCCCC2 | -4.17%
NNC(=O)COc1ccc(F)cc1 | 9.33%
CNC(=O)C1CC(=O)N(Cc2ccc(OC)c(OC)c2)C(=Nc2ccc(OC)cc2)S1 (stereo not shown) | -6.01%
O=C(c1ccc(CN2CCOCC2)cc1)N1CCN(c2ccccc2)CC1 | 3.02%
CCC(C)CN1CCC(CO)(Cc2ccccc2Cl)CC1 (stereo not shown) | -30%
Cn1c(CN2CCCCC2)nc2cc(NC(=O)c3ccc(Cl)cc3)ccc21 | -59.8%
COc1ccccc1CCc1nnc(CCC(=O)NCCOc2cccnc2)o1 | 7.9%
O=C(NCCc1c[nH]c2ccccc12)/C(=C\c1cccnc1)NC(=O)c1ccco1 | -65.1%
CCCCNC(=O)c1ccc(CS(=O)(=O)c2ccc(C)cc2)o1 | 15.1%
O=C(OCc1ccccc1Cl)C1CC(=O)N(Cc2ccco2)C1 (stereo not shown) | 11.4%
O=C(CCn1c(=O)oc2ccc(Cl)cc21)N1CCN(c2ccccc2)CC1 | -33.8%
Cc1nc2ccc([N+](=O)[O-])cc2c(=O)n1Cc1cccc(Br)c1 | -4.24%
CN1C[C@@H]2C(c3ccccc3)C3(c4ccccc4)CC2(C3)[C@H]1c1ccccc1 (stereo partly shown) | -25.7%
CCOc1ccc(C(=O)N2CCN(c3cccc(Cl)c3)CC2)cc1 | -73.7%
CSc1cccc(CN2CCC(n3nccc3NC(=O)C3CC3)CC2)c1 | -51.4%
CCOc1ccc(OCC)c(NC(=O)CN2CCN(c3ccc(C)cc3C)CC2)c1.Cl | -0.937%
COc1cc(C(=O)OCC(=O)Nc2ccc(C)cc2)cc(OC)c1OC | 28.7%
COc1ccc(-c2nc(CN3CCC(c4ccccc4)CC3)c(C)o2)cc1OC | -37.7%

SMILES | hERG current change (%, negative = inhibition) at 10uM
Cc1ccc(C2(C)NC(=O)N(CC(=O)N3CCN(S(=O)(=O)c4cccs4)CC3)C2=O)cc1 (stereo not shown) | -31.9%
Cc1nc(NCc2cccnc2)c2c3c(sc2n1)CCCC3 | -70.2%
COc1ccc(CC(C)N2CCN(Cc3ccccc3)CC2)cc1OC (stereo not shown) | -33.1%
CCN(CC)c1cccc(OCC(=O)N(C)CCC#N)c1 | 18.9%
Fc1ccccc1N1CC(c2ccccc2)C(c2cccs2)=N1 (stereo not shown) | 9.56%
COc1cccc(OC)c1C(=O)Nc1ccc2c(c1)Cc1ccccc1-2 | 15.5%
OCC1(Cc2ccccc2C(F)(F)F)CCN(Cc2ccncc2)CC1 | -13.8%
Cc1ccc(S(=O)(=O)N2CCCN(C(=O)c3ccc(-n4cccn4)cc3)CC2)cc1 | -74.2%
COc1ccccc1Nc1nnc(SCc2cc(=O)n3cc(C)ccc3n2)s1 | -12.8%
CCN1C(=O)NC(=O)/C(=C/c2cc(C)n(-c3sc(C)c(C)c3C#N)c2C)C1=O | -4.66%
O=C(O)c1cccnc1Cl | 10.7%
COc1cc(OC)cc(C(=O)NCC2CCCN(C(=O)c3oc(C)cc3C)C2)c1 (stereo not shown) | -18.5%
Cc1ccc(C(=O)N/C(=C/c2ccc(-c3cc(C(F)(F)F)ccc3Cl)o2)C(=O)NCc2cccnc2)cc1 | -1.72%
CCOc1cc(CN2CCN(C(=O)c3ccco3)CC2)ccc1OC | -28.7%
Cc1ccc(CCN2CC(C(=O)NCc3ccc4c(c3)OCO4)CC2=O)cc1 (stereo not shown) | -37.2%
COc1ccc(CN(C)C(C)C(=O)N(C)CC(=O)Nc2ccc(C)cc2)cc1F (stereo not shown) | -57.1%
O=C(CSc1nc(=O)n2ccccc2n1)NCCc1ccccc1 | -1.36%
CCOc1ccccc1-c1nnc(SCC(=O)NC2CC3CCC2C3)n1CC (stereo not shown) | -3.89%
CCCOc1ccc(N2CC(C(=O)Nc3ccc(N4CCOCC4)cc3)CC2=O)cc1 (stereo not shown) | 36%
O=C(N/C(=C\c1cccs1)C(=O)N1CCCCCC1)c1ccccc1 | -32.3%
COc1ccc(OC)c(C2CC(=O)c3c([nH]c(C(=O)OCC4CCCO4)c3C)C2)c1 (stereo not shown) | 3.54%
CCCCn1c(SCC(=O)Nc2cc(C)on2)nnc1-c1cccs1 | -48.3%

SMILES | hERG current change (%, negative = inhibition) at 10uM
CC(=O)Nc1ccc(-c2sc(Nc3ccccc3)n[n+]2C)cc1.[Cl-] | 27.5%
O=C(/C=C/c1ccc(F)cc1)NCCCN1CCN(CCCNC(=O)/C=C/c2ccc(F)cc2)CC1 | -73.2%
O=C(CSc1nnc(COc2ccc(Cl)cc2)n1Cc1ccco1)c1ccccc1F | 13.1%
COc1ccc(C(=O)NN(C)c2nc(-c3ccccc3)nnc2C(F)(F)F)cc1 | 7%
Cc1cc(C)cc(NC(=O)c2cnn(-c3ccccc3)c2C2CCNCC2)c1.Cl | -19.7%
CCCCC[C@H](O)/C=C/[C@@H]1[C@@H](C/C=C\CCCC(=O)O)[C@@H](O)C[C@H]1O.NC(CO)(CO)CO | 9.22%
O=C(CCCn1ncn2c(cc3occc32)c1=O)N1CCc2ccccc2C1 | -63%
Cc1ccc(CN2CCC(C(=O)Nc3cccc(-c4cccc(F)c4)c3)CC2)o1 | -69.1%
O/N=C1/C2C3CC4C5C3C1C5C1(OCCO1)C42 (stereo not shown) | 4.44%
COC(=O)c1ccccc1NC(=O)c1ccc2c(c1)OCCO2 | 1.86%
COc1ccc(C(=O)Nc2ccc(NC(C)=O)cc2)cc1S(=O)(=O)N(C)Cc1ccccc1 | 10.3%
COc1cccc(CN2C(=O)C(C)N(C(=O)c3ccccc3)c3ccccc32)c1 (stereo not shown) | -5.44%
CSc1ccc(-c2sc(Nc3ccccc3)n[n+]2-c2ccccc2)cc1.[Cl-] | -46.2%
Clc1cccc(N/N=C/c2ccncc2)c1 | -10.2%
CCN1CCC(N2CCN(c3ccc(F)cc3)CC2)CC1 | -5.34%
O=C(CC1C(=O)NCCN1Cc1ccc(-c2ccccc2)cc1)NCCOc1cccnc1 (stereo not shown) | -25.9%
CCC(=O)c1ccc(OCC(O)CN2CCc3ccccc3C2)cc1.Cl (stereo not shown) | -63.7%
O=C(Cn1cccc1C(=O)c1ccccc1)NCc1ccc(Cl)cc1 | 18.7%
COC(=O)c1ccc(NC(=O)C2CCN(C(=O)c3cc(OC)c(OC)c(OC)c3)CC2)cc1 | 6.73%
